Rows were chosen to be rich in hits. Some 0.92% of all compounds tested hit in one or more screens of this group.
L3MBTL1 inh: L3MBTL1 (human) inhibition; AlphaScreen L3MBTL1–H3K9me1 peptide binding; Potency, µM (highest dose often 57.1 µM), for inactives: at the highest dose activity, negative = inhibition, most hits filed as inhibitors; actives 0.66% (n = 230,000); also: nearly all actives have a fitted effect of over 60% in size
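L3MBTL1 50 nM + b-AHA-H3(1-15)K9me1 75 nM, 30 min RT; compound added, 30 min RT; streptavidin donor/Ni-chelate acceptor beads 10 ug/mL each final, 30 min RT dark; AlphaScreen read.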
BLM helicase inh: inhibitors of human Bloom syndrome helicase BLM; actives 0.2% (n = 350,000); AID 2528; Potency, µM (doses to about 56.1 µM), inactives show top-dose activity change, negative = inhibition, usual class: inhibitors; recombinant BLM DNA unwinding, fluorescence dequenching; P54132;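 also: plate controls were vehicle for no effect and no enzyme for full effect; nearly all actives have a fitted effect of over 35% in size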
Target sequence (P54132 whole entry, looked up): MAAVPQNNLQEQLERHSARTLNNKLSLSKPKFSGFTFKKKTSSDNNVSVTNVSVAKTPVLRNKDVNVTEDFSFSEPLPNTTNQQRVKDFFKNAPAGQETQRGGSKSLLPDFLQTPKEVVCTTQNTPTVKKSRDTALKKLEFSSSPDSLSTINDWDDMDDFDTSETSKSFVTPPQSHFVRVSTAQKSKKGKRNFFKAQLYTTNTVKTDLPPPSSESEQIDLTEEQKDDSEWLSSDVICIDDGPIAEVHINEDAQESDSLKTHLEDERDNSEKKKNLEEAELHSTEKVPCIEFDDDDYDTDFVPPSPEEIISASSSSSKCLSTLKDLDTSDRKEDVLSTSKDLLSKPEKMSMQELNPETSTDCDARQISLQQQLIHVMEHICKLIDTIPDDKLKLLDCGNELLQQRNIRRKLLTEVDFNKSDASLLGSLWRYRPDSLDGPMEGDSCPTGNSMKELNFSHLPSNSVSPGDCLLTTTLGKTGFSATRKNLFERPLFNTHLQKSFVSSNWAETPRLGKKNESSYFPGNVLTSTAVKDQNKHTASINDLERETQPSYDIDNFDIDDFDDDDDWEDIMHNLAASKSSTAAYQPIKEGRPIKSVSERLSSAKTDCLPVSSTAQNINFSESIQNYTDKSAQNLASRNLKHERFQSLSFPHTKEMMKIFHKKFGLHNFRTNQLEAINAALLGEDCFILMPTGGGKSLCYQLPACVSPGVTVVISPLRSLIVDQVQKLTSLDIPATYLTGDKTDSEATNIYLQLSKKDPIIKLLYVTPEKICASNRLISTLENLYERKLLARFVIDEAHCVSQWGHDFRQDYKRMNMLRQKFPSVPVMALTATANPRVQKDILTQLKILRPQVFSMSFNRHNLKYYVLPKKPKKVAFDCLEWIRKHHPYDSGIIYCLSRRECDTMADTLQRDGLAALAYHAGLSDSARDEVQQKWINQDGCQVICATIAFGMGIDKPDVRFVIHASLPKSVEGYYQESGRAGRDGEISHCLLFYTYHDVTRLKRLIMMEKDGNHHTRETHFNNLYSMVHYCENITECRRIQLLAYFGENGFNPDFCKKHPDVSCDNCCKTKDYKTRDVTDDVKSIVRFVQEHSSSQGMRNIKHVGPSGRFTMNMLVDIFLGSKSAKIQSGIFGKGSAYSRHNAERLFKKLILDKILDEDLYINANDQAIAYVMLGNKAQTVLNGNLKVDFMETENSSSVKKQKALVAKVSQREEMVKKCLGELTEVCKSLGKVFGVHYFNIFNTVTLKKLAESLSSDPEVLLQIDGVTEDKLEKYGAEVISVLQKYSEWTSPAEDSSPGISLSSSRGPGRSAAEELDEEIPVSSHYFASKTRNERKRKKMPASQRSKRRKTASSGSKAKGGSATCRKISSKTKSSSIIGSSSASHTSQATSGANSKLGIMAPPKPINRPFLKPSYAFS
RECQ1 inh: RECQ1 (human) helicase inhibition. AID 2549. actives 0.54% (n = 240,000). Potency, µM (doses to about 57.3 µM), without a hit: at the highest dose activity, negative = inhibition, most hits filed as inhibitors. RECQ1 DNA unwinding, red fluorescence kinetic read. P46063;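 also: plate controls were vehicle for no effect and no enzyme for full effect; nearly all actives have a fitted effect of over 30% in size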
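50 nM RECQ1T1 preincubated 15 min with compound in Tris pH 8.0 buffer with MgCl2, DTT, Tween-20 and 2.5 ug/ml poly(dI-dC); started with 200 nM TAMRA/BHQ-2 forked duplex and 2 mM ATP. Unwinding read as fluorescence (525/598 nm), two reads 2 h apart.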
APEX1 inh: blocks human APE1 abasic DNA cleavage; P27695; recombinant APE1, TAMRA/BHQ-2 abasic DNA cleavage fluorescence; Potency, µM (doses to about 65.8 µM), without a hit: at the highest dose activity change, negative = inhibition, hits mostly inhibitors; actives 0.35% (n = 350,000); AID 2517;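 also: plate controls were vehicle for no effect and reference inhibitor for full effect; nearly all actives have a fitted effect of over 55% in size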
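Quantitative HTS: incision of a TAMRA/BHQ-2 double-stranded substrate bearing a tetrahydrofuran abasic site by 0.75 nM APE1 raises fluorescence. Substrate 50 nM final, added after 15 min compound preincubation at room temperature; progress as third-minus-first kinetic read difference.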
WRN helicase inh: inhibitors of human WRN helicase. WRN helicase unwinding, fluorescent forked duplex, kinetic. Potency, µM (series often up to 114 µM), without a hit: at the highest dose activity change, negative = inhibition, hits mostly inhibitors. actives 0.46% (n = 360,000); also: nearly all actives have a fitted effect of over 55% in size
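Kinetic fluorescence helicase assay: unwinding of a quenched forked DNA duplex (100 nM final) with 2 mM ATP final raises red fluorescence (525/598 nm). Compounds sat 15 min at room temperature with 20 nM WRN beforehand.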
Starred values were filed as active, the others as inactive; i = inactive; ? = inconclusive; . = no result shown; ! = not confirmed by another sample; [ ] = another dose, or the depositor's remark. Calls follow the shape of the dose curve; as a rule, active = well fitted curve in the direction sought with a large enough effect; inconclusive = small, poorly fitted or top-dose-only effect, or another doubt; inactive = no such curve, though single readings can be large; an effect the other way counts as inactive or inconclusive. Unless noted, % is scaled to controls: 0 for no effect and ±100 for the full control effect; potency is read from the fitted curve at half-maximal effect.

SMILES	L3MBTL1 inh	BLM helicase inh	RECQ1 inh	APEX1 inh	WRN helicase inh
COC(=O)[C@H](CC(C)C)NC(=O)c1ccc(NC[C@@H](N)CS)cc1-c1cccc2ccccc12	.	-4.6%	-15.9%	0.0%	.
CCN(CC)c1ccc(NC(=O)Cn2c3ncccc3c(=O)n2-c2ccccc2)c(C)c1	.	-0.9%	.	.	.
O=c1c2c([N+](=O)[O-])cc([N+](=O)[O-])cc2sn1Cc1ccccc1	.	-7.0%	.	-1.3%	20µM*
O=C1Nc2cc3c(cc2C1=O)sc1ccccc13	?	-15.8%	-6.8%	0.1%	44.7µM*
Cc1onc(-c2ccccc2)c1C(=O)Nc1nnc(COc2ccc(Cl)cc2)s1	-2.2%	-7.0%	-14.8%	15.8%	56.2µM*
O=C1C=CC(=O)c2c1ccc1c2ccc2ccccc21	.	-11.9%[21.4 µM]	5.3%[25.9 µM]	-3.4%[21 µM]	.
CC1(C)CC(=O)C(N=Nc2cc(S(=O)(=O)N3CCOCC3)ccc2Cl)=C(O)C1	31.6µM*	-18.0%	-9.2%	10µM*	-4.9%
Cc1cc(N/N=C/c2ccc(O)cc2)nc(NS(=O)(=O)c2ccccc2)n1	31.6µM*	1.8%	-1.2%	10µM*	-27.6%[57.1 µM]
COc1ccc(O)c(/C=N/NC(=S)Nc2cccc(S(=O)(=O)N(C)C)c2)c1	10µM*	-18.2%	i	23.8%	-21.7%
O=C(c1cc(-c2ccco2)nn1-c1cccc(Cl)c1)N1CCCCC1	-26.4%	-22.7%	?	-6.6%	56.2µM*
CCC(C)CC(C)CC(C)C(=O)/C=C(/O)C(C)CC(C)C/C=C/C(C)C(O)C(C)C(O)CC1CCC(C)(C)O1 (stereo unspecified)	.	-8.1%	-5.4%	-5.7%	.
CN(C)c1ncc2nc(-c3ccc(Cl)cc3)c(=O)n(Cc3ccc(F)cc3)c2n1	.	1.1%	-5.6%	31.6µM*	.
Nc1ccc(C(=O)O)c(O)c1 (tested in a mixture with another compound)	.	-3.6%	-2.5%	-0.2%	.
COc1ccc(-n2sc3c(c2=S)-c2cc(OC)ccc2NC3(C)C)cc1	31.6µM*	-7.0%	-10.5%	-4.2%	-5.1%
CC[N+]1(C)CCC(O)(/C=C/c2ccccc2)C(C(=O)/C=C/c2ccccc2)C1 (stereo unspecified)	.	.	.	.	11.2µM*
N#C/C(=C\c1ccc(/C=C(/C#N)c2nn(CCO)c(N)c2C#N)cc1)c1nn(CCO)c(N)c1C#N	5.0%	-19.6%	0.2%	3.5%	56.2µM*
Nc1nnc(-c2ccc3ccccc3c2)o1	.	.	.	0.9%	.
CCOc1cc(/C=C2\SC(=S)N(Nc3ccccc3)C2=O)ccc1O	?	-22.0%	25.1µM*	?	17.8µM*
C(=C\c1ccco1)/C1=NN(c2ccccc2)C(c2ccco2)C1 (stereo unspecified)	21.3%	-28.7%	-16.5%	-2.1%	?
Cc1cc(O)c2c(c1)C(=O)c1cccc(O)c1C2=O	-7.2%	-6.6%	7.08µM*!	31.6µM*!	.
COC(=O)c1c(NC(=O)CN2C(=O)NC3(CCC(C)CC3)C2=O)sc2c1CCC2 (stereo unspecified)	-3.2%	.	.	-2.0%	-0.9%
CCOc1ccc(S(=O)(=O)Nc2cc(SCC(=O)O)c(O)c3ccccc23)cc1	?	?	.	8.7%	79.4µM*
CC1=NN(c2nc3ccccc3[nH]2)C(=O)C1Cc1ccccc1 (stereo unspecified)	20µM*	-1.5%	-6.8%	?	3.0%
N=C1CCC(=N)c2c1c(O)c1ccccc1c2O	7.08µM*	31.6µM*	?	?	31.6µM*
CN1CCc2cc(O)c(O)cc2C1Cc1ccc(O)c(O)c1 (stereo unspecified)	.	-7.1%	8.4%	-5.5%	.
SMILES	L3MBTL1 inh	BLM helicase inh	RECQ1 inh	APEX1 inh	WRN helicase inh
Cc1cc(C)c(/C=C/c2onc(C)c2S(=O)(=O)N2CCC(C(=O)NCc3ccco3)CC2)c(C)c1	.	-9.6%	.	.	.
NS(=O)(=O)c1ccc(N=Nc2c(O)ccc3ccccc23)cc1	-19.0%	-13.8%	-19.9%	-0.3%	-9.6%
O=C(Nc1cccnc1Cl)c1ccc(=O)oc1	?	55.5%	?	31.6µM*	?
CN1CCN(c2nc(N3CCN(CCO)CC3)nc3ccccc23)CC1	-7.7%	-3.8%	i	-5.5%	-10.9%
CC(C)C[C@@H](NC(=O)[C@@H](Cc1ccccc1)NC(=O)c1cnccn1)B(O)O	.	1.8%	.	.	.
FC(F)Oc1ccc(C2=Nn3c(nnc3-c3ccccc3C(F)(F)F)SC2)cc1OCC1CC1	.	.	.	-2.1%	.
COc1ccc(CNC(=O)CCCN2C(=O)CSc3c2c(C)nn3-c2ccccc2)c(OC)c1	.	-2.9%	.	.	.
C#CCOCCOCCOCCNc1nc(N2CCN(C(=O)CCCCCCCCCCNC(=O)Cn3cc(CCCCCN)nn3)CC2)nc(N2CCN(C(=O)CCCCCCCCCCNC(=O)Cn3cc(CCCCCN)nn3)CC2)n1	16.4%	.	.	-5.3%	79.4µM*
Oc1ccc(-c2csc(NCc3ccco3)n2)cc1	.	-4.1%	i	0.1%	3.4%
Nc1cc(N2CCCCC2)nc(N)[n+]1OS(=O)(=O)[O-]	.	.	-4.2%	1.3%	.
Cc1cc(C)c(C)c(S(=O)(=O)ON2C(=O)c3ccccc3C2=O)c1C	6.6%	-5.5%	i	0.4%	?
Cc1cccc(C)c1NS(=O)(=O)c1ccc2c(c1)[C@H]1C=CC[C@H]1[C@@H](c1ccc(Cl)cc1)N2	.	-13.8%	.	.	.
Cc1onc(-c2ccccc2)c1C(=O)Nc1sc2c(c1C#N)CCC2	?	-14.5%	-21.2%	-12.0%	50.1µM*
N[C@H](C(=O)O)[C@@H]1CC(Cl)=NO1	.	.	.	3.9%	.
C=C(C)C(=O)Nc1cccc(C2=NOC3(C2)C[C@@H](C(N)=O)N(C(=O)/C(C)=C/C)C3)c1 (stereo partly specified)	.	-0.8%	17.8µM*	-10.1%	?
[O-][n+]1cccc2c(Br)cc(Br)c(O)c21	.	-15.3%	-10.3%	-3.7%	-15.3%
COC(=O)[C@H](C)NC(=O)[C@@H](C)CO	.	-0.3%[12.4 µM]	i[11.5 µM]	26.8%[12.4 µM]	.
Cc1ccc(C2=NN=C(NC(=O)CSc3nc(C)cc(C)n3)SC2)cc1	-12.4%	0.3%	-10.5%	3.1%	.
N#Cc1ccccc1S(=O)(=O)N1CCCC(c2nc3c(nnn3Cc3cccc(Cl)c3)c(=O)[nH]2)C1 (stereo unspecified)	.	0.8%	.	.	.
COc1cc2c(cc1OC)C1=NC(=O)CN1C(SCc1ccc(C)cc1)=N2	-0.1%	2.6%	-17.3%	-4.7%	-14.6%
N#Cc1c(NC(=O)/C=C/c2ccco2)sc2c1CCCC2	-19.3%	-7.4%	-19.1%	?	?

Screening data as filed in PubChem.
